According to PubChem BioAssay (EPA / NIEHS):
Activity calls are given as the source filed them. How the source made its calls: active means hit-call score of the fitted dose curve at least 0.9, where 1 is the maximum; inactive means score below 0.9.

target: Nuclear respiratory factor 1 (Homo sapiens) (UniProt Q16656); test: ATG_NRF1_CIS: Attagene CIS-FACTORIAL HepG2 Assay for human Nuclear Respiratory Factor 1 (NRF1) Orphan Gene (AID 2282987); settings: HepG2 NRF1 cis-element reporter, Attagene multiplex; actives raise or lower the signal
Sequence (Q16656 whole entry, looked up): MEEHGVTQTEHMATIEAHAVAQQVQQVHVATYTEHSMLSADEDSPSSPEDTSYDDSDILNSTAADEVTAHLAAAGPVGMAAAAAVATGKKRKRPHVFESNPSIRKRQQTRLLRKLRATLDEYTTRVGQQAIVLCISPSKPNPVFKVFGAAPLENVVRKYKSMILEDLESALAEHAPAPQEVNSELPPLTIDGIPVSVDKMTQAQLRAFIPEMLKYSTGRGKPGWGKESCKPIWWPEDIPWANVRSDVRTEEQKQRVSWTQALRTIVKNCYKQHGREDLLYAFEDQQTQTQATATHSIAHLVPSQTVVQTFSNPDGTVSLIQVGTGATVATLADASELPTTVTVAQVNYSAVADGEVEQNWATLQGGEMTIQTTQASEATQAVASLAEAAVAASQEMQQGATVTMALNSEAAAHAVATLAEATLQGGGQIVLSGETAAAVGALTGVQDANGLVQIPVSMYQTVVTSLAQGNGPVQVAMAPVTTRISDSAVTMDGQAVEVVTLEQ
Description: ATG_CIS is a cell-based, multiplexed-readout assay that uses HepG2, a human liver cell line, with measurements taken at 24 hours after chemical dosing in a 24-well plate.ATG_NRF1_CIS is one of 52 assay component(s) measured or calculated from the ATG_CIS assay. It is designed to make measurements of mRNA induction, a form of inducible reporter, as detected with fluorescence intensity signals by Reverse transcription polymerase chain reaction (RT-PCR) and Capillary electrophoresis technology.Data from the assay component ATG_NRF1_CIS was analyzed into 1 assay endpoint. This assay endpoint, ATG_NRF1_CIS, was analyzed with bidirectional fitting relative to DMSO as the negative control and baseline of activity. Using a type of inducible reporter, measures of mRNA for gain or loss-of-signal activity can be used to understand the reporter gene at the transcription factor-level as they relate to the gene NRF1. Furthermore, this assay endpoint can be referred to as a primary readout, because this assay has produced multiple assay endpoints where this one serves a reporter gene function. To generalize the intended target to other relatable targets, this assay endpoint is annotated to the dna binding intended target family, where the subfamily is nuclear respiratory factors.
Human liver HepG2 cells are transiently transfected with multiple reporter transcription units (MRTUs) in 6-well plates using FuGene 6 reagent (Roche; 3 ml FuGene/1 mg DNA). The MRTU constructs are regulated by a cis-regulating element (promoter). […] A major difference between the CIS and TRANS system is that in CIS activities of endogenous TFs are measured, whereas the TRANS assay evaluates changes in activities of exogenous, chimeric NR-Gal4 proteins. […] At the end of 24 hour incubation, total RNA was isolated using TriZol reagent (Invitrogen). The isolated RNA is then reverse-transcribed using oligo(dT) primer and Mo-MLV reverse transcriptase (Invitrogen) with DNAse I (Ambion) treatment for 30 min. The one-tenth of the produced cDNA was amplified by PCR using Taq DNA polymerase (Invitrogen) and two reporter sequence-specific primers. The PCR products were fluorescently labeled by primer extension with 6-arboxyfluorescein (6-FAM) 5'-labeled reporter sequence-specific primer (2 min at 95 C, 20 s at 68 C and 10 min at 72 C) and these products were digested with 5U of HpaI (New England Biolabs) for 2h at 37 C. The fragments were purified using Qiaquick PCR columns (Qiagen), analyzed on an ABI 3130xL genetic analyzer (Applied Biosystems) with peak positions identified by using a set of X-rhodamine (ROX)-labeled MapMarker1000 molecular weight standards (BioVentures). The raw capillary electrophoresis data was processed using Attagraph software (Attagene).

outcome, inactive:
CC(C#N)(CCC(=O)O)N=NC(C)(C#N)CCC(=O)O (stereo not given), C=CC(=O)OCCOCCOCC, NCCCCCCN, Nc1ccc(S(N)(=O)=O)cc1, CC1CC(OC(=O)c2ccccc2O)CC(C)(C)C1 (stereo not given), CSc1nc(NC2CC2)nc(NC(C)(C)C)n1, C=C(C)C(=O)O[C@H]1C[C@@H]2CC[C@@]1(C)C2(C)C, O=C(O)C[C@H](O)C[C@H](O)/C=C/c1c(C2CC2)nc2ccccc2c1-c1ccc(F)cc1, CC(=O)c1c(C)cc(C(C)(C)C)cc1C, NNc1nc(-c2ccc(N)cc2)cs1, CCCCCCCCCCCCSC, COc1ccnc(CS(=O)c2nc3cc(OC(F)F)ccc3[nH]2)c1OC (stereo not given), CC(CCO)CCc1ccccc1 (stereo not given), C=CC(=O)NCOCC(C)C, O=C[C@H](O)[C@H](O)[C@H](O)CO, C=CC(=O)OCC(O)COc1ccccc1 (stereo not given), C=C(C)C1CCC(C)CC1O (stereo not given), CCCCCCCCCC=O, CNCCO, CCCCCCCCCCCCCCCC(=O)O, O=C(O)CCCCCCCC(=O)O, CCC(C)CCCC(C)(C)O (stereo not given), CCCCCCCCCCCCCCCCCC(=O)OCC(CC)CCCC (stereo not given), CC(C)C1CCC(O)CC1 (stereo not given), O=C(O)c1ccc(C(=O)O)cc1, [Ca+2], CCCCc1ccc(N)cc1, CC(=O)OCCOC(C)=O, Nc1cc([N+](=O)[O-])ccc1O, COC(=O)Cc1cccc2ccccc12, CCCCCCCCCCCCN, COCCOCCOCCOCCOCCO, O=C(O)CN(CCN(CC(=O)O)CC(=O)O)CCN(CC(=O)O)CC(=O)O, CC(C)(C)c1cc(CCC(=O)NN)cc(C(C)(C)C)c1O, N#Cc1ccccc1, CNC(=O)Oc1ccc2c(c1)[C@]1(C)CCN(C)[C@@H]1N2C, Cc1c(Cl)c(=O)oc2cc(O)ccc12, Clc1nc(C(Cl)(Cl)Cl)c(Cl)c(Cl)c1Cl, CCN(CC)c1ccc2c(-c3ccccc3C(=O)O)c3ccc(=[N+](CC)CC)cc-3oc2c1, CO[Si](CCCn1c(=O)n(CCC[Si](OC)(OC)OC)c(=O)n(CCC[Si](OC)(OC)OC)c1=O)(OC)OC
